The source made the active and inactive calls.
Legend:
[1] = system: PRMT1 (protein arginine N-methyltransferase 1); assay: PRMT1 binders on small-molecule microarrays, primary screen, biochemical, small-molecule microarray, 635 nm fluorescence (AID 1088); conditions: small-molecule microarray binding, higher = more signal;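 further: binding of Prmt1 protein to compounds spotted on small-molecule microarray slides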
[2] = yeast growth modulation, basal conditions, primary screen, YJM789 clinical isolate, OD600, 24 h (AID 1089);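 further: growth of clinical yeast isolate S. cerevisiae YJM 789 seeded 1000 cells per well; test concentration not given here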; conditions: S. cerevisiae YJM789 growth, higher = more signal, called active from +8 up or from −8 down
[3] = fission yeast growth modulation, primary screen, strain 972, OD600, 24 h, no modulator (AID 1090);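 further: basal condition with compound alone and no growth modifier present; test concentration not given here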; conditions: S. pombe 972 growth, higher = more signal, called active from +8 up or from −8 down
[4] = S. cerevisiae growth modulation with rapamycin, primary screen, strain BY4716, OD600, 96 h (AID 1091); conditions: higher = more signal, called active from +8 up or from −8 down; further: test concentration not given here
[5] = molecular target: Torsin-1A-interacting protein 2 (Homo sapiens) (UniProt Q8NFQ8); assay: LULL1 binders on small-molecule microarray, primary screen, cell lysate, human LULL1 lysate, 635/667 nm fluorescence (AID 1092); conditions: hLULL1 lysate binding, 635 nm fluorescence, higher = more signal;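 further: probe is lysate of COS7 cells overexpressing human LULL1; score merges per-feature 667 nm fluorescence with signal-to-noise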
[6] = E. coli growth modulation, two-sided OD650, primary screen, E. coli filamentation project, strain DRC41, 24 h (AID 1093); conditions: OD650, 24 h, higher = more signal, called active from +8 up or from −8 down;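 further: MC1000 strain lacking acrAB efflux and sulA so SOS filamentation is blocked; test concentration not given here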
[7] = small-molecule microarray binders of probe aLefty2, primary screen, biochemical, biotinylated probe, 635/667 nm fluorescence (AID 1094); conditions: higher = more signal;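 further: score merges spot fluorescence near 667 nm with spot signal-to-noise ratio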
[8] = system: Noggin (protein binding on small-molecule microarray); assay: Noggin binders on small-molecule microarray, primary screen, biochemical, 635/667 nm fluorescence (AID 1095); conditions: 635 nm fluorescence, higher = more signal;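 further: score merges 667 nm feature fluorescence with signal to noise over triplicate slides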
[9] = molecular target: Neurogenic locus notch homolog protein 3 (Homo sapiens) (UniProt Q9UM47); assay: NOTCH3 binders on small-molecule microarray, primary screen, biochemical, 635/667 nm fluorescence (AID 1096); conditions: NOTCH3 binding, 635 nm fluorescence, higher = more signal
[10] = small-molecule microarray binders of probe aEGFR, primary screen, biochemical, biotinylated probe, 635/667 nm fluorescence (AID 1097); conditions: higher = more signal;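 further: probe is a biotinylated anti-EGFR antibody binding compounds printed on slides; score combines fluorescence near 667 nm and signal to noise of each spot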
[11] = system: Plasmodium falciparum Sir2 (PF13_0152, Sir2A); assay: pfSir2 binders on small-molecule microarrays, primary screen, biochemical, small-molecule microarray, 635 nm fluorescence (AID 1098); conditions: small-molecule microarray binding, fluorescence 635 nm; higher = more signal;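 further: score merges spot fluorescence intensity with its signal-to-noise ratio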
[12] = small-molecule microarray binders of probe aDKK1, primary screen, biochemical, biotinylated probe, 635/667 nm fluorescence (AID 1099); conditions: higher = more signal;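 further: score merges 667nm spot fluorescence with signal to noise across triplicate slides; reference of the scale not given here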
[13] = small-molecule microarray binders of probe aCHRDL2, primary screen, biochemical, biotinylated probe, 635/667 nm fluorescence (AID 1100); conditions: higher = more signal
[14] = splicing luciferase reporter signal modulators, primary screen, spliceosome inhibition project, cell-based, HEK293, splice +/- reporter (AID 1101); conditions: luminescence, 24 h, higher = more signal, called active from +8 up or from −8 down;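 further: HEK293 cells carrying a splicing-competent luciferase reporter gene; test concentration not given here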
[15] = molecular target: Fibroblast growth factor 10 (Homo sapiens) (UniProt O15520); assay: FGF10 binders on small-molecule microarrays, primary screen, biochemical, small-molecule microarray, 635 nm fluorescence (AID 1102); conditions: FGF10 binding, fluorescence 635 nm, higher = more signal
[16] = system: glycogen synthase kinase-3 (GSK3A per assay name; protocol says GSK3B); assay: GSK3 binders on small-molecule microarrays, primary screen, biochemical, small-molecule microarray, 635 nm fluorescence, GSK3A (AID 1103); conditions: small-molecule microarray binding, fluorescence 635 nm; higher = more signal; further: the record names both GSK3A and GSK3B
[17] = molecular target: Epidermal growth factor receptor (Homo sapiens) (UniProt P00533); assay: EGFR binders on small-molecule microarrays, primary screen, biochemical, small-molecule microarray, 635 nm fluorescence (AID 1104); conditions: EGFR binding, higher = more signal;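 further: score merges 667 nm emission intensity with spot signal to noise over triplicate slides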
[18] = molecular target: Follistatin-related protein 3 (Homo sapiens) (UniProt O95633); assay: FSTL3 binders on small-molecule microarrays, primary screen, biochemical, small-molecule microarray, 635 nm fluorescence (AID 1105); conditions: FSTL3 binding, higher = more signal;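 further: score merges emission near 667 nm and signal to noise per printed spot across three slides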
[19] = molecular target: Dickkopf-related protein 1 (Homo sapiens) (UniProt O94907); assay: DKK1 binders on small-molecule microarrays, primary screen, biochemical, small-molecule microarray, 635 nm fluorescence scan (AID 1106); conditions: DKK1 binding, higher = more signal;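 further: score merges emission near 667 nm with signal to noise over three replicate slides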
[20] = system: Inhibin beta A chain (activin A); assay: INHBA (activin A) binders on microarrays, primary screen, biochemical, small-molecule microarray, 635 nm fluorescence scan (AID 1107); conditions: small-molecule microarray binding, higher = more signal;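 further: mouse activin A protein probed at 4.33 µg/mL on printed slides; score merges bound-protein fluorescence near 667 nm with spot signal-to-noise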

Chain of Fibroblast growth factor 10 (Homo sapiens) (O15520 whole entry, looked up): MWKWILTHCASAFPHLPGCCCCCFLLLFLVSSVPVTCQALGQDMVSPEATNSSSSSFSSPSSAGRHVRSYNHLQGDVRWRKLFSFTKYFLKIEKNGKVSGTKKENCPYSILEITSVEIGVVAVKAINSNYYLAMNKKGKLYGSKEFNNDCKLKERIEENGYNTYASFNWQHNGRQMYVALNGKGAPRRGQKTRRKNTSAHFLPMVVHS
Chain of Torsin-1A-interacting protein 2 (Homo sapiens) (Q8NFQ8 whole entry, looked up): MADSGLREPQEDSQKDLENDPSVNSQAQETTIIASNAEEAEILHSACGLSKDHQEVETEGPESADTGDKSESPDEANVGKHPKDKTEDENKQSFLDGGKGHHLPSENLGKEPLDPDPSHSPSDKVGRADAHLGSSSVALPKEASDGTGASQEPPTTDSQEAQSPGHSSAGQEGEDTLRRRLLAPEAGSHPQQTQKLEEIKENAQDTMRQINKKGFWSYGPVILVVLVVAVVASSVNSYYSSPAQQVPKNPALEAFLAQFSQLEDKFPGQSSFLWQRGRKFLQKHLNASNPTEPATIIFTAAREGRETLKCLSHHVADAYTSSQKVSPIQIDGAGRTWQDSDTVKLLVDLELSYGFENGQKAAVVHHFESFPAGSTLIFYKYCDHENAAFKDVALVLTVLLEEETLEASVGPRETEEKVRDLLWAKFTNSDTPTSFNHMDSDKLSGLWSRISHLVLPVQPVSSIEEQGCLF
Chain of Epidermal growth factor receptor (Homo sapiens) (P00533 whole entry, looked up): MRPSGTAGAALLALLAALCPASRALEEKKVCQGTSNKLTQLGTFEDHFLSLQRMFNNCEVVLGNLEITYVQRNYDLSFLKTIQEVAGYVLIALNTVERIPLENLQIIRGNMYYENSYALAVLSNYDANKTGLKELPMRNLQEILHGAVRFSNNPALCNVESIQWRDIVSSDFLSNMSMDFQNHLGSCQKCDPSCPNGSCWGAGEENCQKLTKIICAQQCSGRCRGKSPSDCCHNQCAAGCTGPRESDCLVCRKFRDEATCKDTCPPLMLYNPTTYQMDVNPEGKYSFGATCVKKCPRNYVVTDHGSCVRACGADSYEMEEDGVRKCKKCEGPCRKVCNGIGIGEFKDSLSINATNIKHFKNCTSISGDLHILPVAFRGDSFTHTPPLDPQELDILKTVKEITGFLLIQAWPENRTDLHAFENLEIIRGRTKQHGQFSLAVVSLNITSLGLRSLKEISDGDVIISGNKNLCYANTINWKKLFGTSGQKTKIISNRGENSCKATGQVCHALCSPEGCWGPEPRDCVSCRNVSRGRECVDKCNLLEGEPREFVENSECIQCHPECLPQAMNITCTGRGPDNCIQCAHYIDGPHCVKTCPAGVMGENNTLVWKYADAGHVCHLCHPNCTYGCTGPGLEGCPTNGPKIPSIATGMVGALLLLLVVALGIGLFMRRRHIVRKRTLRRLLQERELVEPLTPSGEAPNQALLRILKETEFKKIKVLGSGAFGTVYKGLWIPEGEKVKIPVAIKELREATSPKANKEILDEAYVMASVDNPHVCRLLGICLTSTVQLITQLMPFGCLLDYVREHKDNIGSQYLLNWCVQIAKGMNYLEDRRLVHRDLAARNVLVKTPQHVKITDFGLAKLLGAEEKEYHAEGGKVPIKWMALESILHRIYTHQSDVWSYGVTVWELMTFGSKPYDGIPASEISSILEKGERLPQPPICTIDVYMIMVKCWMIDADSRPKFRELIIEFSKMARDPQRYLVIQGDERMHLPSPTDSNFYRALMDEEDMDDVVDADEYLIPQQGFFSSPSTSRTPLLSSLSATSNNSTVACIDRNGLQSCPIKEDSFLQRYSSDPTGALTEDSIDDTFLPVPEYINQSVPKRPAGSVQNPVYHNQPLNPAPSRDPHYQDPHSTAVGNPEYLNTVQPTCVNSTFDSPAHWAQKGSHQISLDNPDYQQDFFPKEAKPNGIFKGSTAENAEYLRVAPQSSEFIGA
Chain of Follistatin-related protein 3 (Homo sapiens) (O95633 whole entry, looked up): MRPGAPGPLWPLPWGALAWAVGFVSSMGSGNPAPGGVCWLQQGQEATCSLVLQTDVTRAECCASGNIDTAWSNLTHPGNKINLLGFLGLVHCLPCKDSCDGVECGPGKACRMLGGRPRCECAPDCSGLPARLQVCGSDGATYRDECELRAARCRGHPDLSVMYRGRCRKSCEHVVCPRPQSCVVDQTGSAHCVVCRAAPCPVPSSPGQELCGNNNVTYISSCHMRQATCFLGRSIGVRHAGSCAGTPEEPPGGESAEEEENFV
Chain of Dickkopf-related protein 1 (Homo sapiens) (O94907 whole entry, looked up): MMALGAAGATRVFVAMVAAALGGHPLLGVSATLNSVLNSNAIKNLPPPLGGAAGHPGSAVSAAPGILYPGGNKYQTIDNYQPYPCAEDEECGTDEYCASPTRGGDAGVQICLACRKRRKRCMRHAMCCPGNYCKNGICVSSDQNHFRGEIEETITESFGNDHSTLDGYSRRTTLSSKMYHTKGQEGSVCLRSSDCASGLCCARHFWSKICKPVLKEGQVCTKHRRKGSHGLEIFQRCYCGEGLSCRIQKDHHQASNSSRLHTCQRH
Chain of Neurogenic locus notch homolog protein 3 (Homo sapiens) (Q9UM47 whole entry, looked up): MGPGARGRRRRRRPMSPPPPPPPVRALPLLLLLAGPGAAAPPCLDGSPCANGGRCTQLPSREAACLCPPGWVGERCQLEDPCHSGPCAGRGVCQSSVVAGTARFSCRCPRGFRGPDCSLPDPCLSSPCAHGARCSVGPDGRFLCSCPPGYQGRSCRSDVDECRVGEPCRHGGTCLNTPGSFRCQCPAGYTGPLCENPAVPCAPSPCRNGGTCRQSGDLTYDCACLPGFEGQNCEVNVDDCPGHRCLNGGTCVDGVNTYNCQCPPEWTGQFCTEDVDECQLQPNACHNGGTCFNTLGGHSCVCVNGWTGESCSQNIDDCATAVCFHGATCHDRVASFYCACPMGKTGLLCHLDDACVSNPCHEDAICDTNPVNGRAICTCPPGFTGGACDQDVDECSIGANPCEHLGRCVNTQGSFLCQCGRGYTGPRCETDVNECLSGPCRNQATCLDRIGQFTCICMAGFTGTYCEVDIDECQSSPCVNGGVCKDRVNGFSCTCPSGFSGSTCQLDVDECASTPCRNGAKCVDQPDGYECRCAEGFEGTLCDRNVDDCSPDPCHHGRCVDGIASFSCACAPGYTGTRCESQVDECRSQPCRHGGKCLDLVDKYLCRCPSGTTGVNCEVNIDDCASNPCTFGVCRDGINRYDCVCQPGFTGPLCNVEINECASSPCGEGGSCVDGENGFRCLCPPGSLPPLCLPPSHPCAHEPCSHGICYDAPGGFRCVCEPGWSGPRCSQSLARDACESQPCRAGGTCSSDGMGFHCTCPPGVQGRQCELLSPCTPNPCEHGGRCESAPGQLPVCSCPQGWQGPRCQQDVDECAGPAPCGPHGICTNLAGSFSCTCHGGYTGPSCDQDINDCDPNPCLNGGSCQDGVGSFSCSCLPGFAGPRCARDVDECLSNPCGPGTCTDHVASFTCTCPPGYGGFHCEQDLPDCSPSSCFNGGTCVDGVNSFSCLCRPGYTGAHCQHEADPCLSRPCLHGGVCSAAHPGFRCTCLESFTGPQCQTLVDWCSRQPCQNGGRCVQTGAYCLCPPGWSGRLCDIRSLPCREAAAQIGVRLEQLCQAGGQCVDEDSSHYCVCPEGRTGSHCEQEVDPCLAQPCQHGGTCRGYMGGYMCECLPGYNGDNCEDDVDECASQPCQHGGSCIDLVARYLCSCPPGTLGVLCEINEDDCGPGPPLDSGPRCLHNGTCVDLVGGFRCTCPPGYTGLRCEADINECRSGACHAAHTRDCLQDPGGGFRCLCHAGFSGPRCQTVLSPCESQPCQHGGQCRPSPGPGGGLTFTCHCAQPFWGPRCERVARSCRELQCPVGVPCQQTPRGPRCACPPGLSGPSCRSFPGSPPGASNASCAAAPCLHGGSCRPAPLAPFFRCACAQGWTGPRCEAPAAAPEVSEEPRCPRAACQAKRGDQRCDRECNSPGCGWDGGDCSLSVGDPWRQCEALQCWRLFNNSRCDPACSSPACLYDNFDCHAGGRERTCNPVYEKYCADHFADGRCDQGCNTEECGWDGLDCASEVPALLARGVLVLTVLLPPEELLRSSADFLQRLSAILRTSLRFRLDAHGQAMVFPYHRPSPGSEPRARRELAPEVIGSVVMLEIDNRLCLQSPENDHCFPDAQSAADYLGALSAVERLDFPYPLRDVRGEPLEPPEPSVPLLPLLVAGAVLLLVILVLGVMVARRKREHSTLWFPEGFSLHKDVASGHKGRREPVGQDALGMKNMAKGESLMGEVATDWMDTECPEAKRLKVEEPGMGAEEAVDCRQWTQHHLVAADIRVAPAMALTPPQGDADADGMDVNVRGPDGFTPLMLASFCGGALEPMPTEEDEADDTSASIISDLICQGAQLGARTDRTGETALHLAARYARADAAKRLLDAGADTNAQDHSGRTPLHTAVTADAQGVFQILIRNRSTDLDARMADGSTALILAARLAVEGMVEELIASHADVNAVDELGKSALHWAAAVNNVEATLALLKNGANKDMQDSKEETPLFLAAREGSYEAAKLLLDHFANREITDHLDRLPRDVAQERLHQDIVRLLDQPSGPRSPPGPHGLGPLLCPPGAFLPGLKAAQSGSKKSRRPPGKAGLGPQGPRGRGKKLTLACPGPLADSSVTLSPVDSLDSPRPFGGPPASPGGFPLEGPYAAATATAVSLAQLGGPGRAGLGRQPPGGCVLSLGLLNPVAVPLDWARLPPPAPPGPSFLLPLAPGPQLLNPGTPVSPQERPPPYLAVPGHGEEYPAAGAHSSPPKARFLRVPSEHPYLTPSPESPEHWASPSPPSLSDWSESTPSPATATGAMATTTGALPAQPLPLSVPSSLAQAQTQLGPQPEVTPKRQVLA

For `C=CCC(OC(C)=O)[C@@H]1[C@@H](N(Cc2ccc(-c3ccccc3)cc2)C(=O)Cc2ccc(F)cc2)c2cc(OCCCO)ccc2N1C(=O)c1ccc2ccccc2n1` (stereo not given in full), the composite z-score [1] was -0.0414, the z-score [2] was -0.583 (inactive) and the z-score [3] was -0.0387 (inactive). For the same compound, the z-score [4] was -0.527 (inactive), the composite z-score [5] was 0.208 and the z-score [6] was 1.47 (inactive). For the same compound, the composite z-score [7] was -0.057, the composite z-score [8] was -0.423 and the composite z-score [9] was -0.0833. It also gave a composite z-score [10] of 0.44, a composite z-score [11] of 0.295 and a composite z-score [12] of 0.0021. The composite z-score [13] was 0.531, the z-score [14] was -0.457 (inactive) and the composite z-score [15] was 0.0915. The composite z-score [16] was -0.226, the composite z-score [17] was -0.294 and the composite z-score [18] was -0.112. The composite z-score [19] was -0.221 and the composite z-score [20] was 1.27.

For `C=C[C@H](C)[C@@H](O)c1ccc(O)c2ccccc12`, the composite z-score [1] was -0.169, the z-score [2] was -0.968 (inactive) and the z-score [3] was -13.3 (active). The z-score [4] was 4.25 (inactive), the composite z-score [5] was 0.853 and the z-score [6] was 0.149 (inactive). For the same compound, the composite z-score [7] was -0.254, the composite z-score [8] was -0.0597 and the composite z-score [9] was -0.0004. The composite z-score [10] was -0.322, the composite z-score [11] was 1.43 and the composite z-score [12] was -0.302. For the same compound, the composite z-score [13] was -0.0488, the z-score [14] was -0.0352 (inactive) and the composite z-score [15] was -0.152. For the same compound, the composite z-score [16] was -0.61, the composite z-score [17] was -0.775 and the composite z-score [18] was -0.189. For the same compound, the composite z-score [19] was 0.0078 and the composite z-score [20] was 1.28.

In the case of `O=C1C2C=CC(C(O)c3ccc(F)cc3)N(Nc3ccccc3)C2C(=O)N1c1ccccc1` (stereo not given), the composite z-score [1] is reported as 0.435, the z-score [2] is reported as 0.874 (inactive) and the z-score [3] is reported as 1.31 (inactive). The z-score [4] was 1.59 (inactive), the composite z-score [5] was 3.15 and the z-score [6] was -0.754 (inactive). The composite z-score [7] was 0.388, the composite z-score [8] was -1.2 and the composite z-score [9] was 0.246. The composite z-score [10] was -0.0111, the composite z-score [11] was 1.44 and the composite z-score [12] was 1.05. The composite z-score [13] was 0.794, the z-score [14] was 0.444 (inactive) and the composite z-score [15] was -0.0653. For the same compound, the composite z-score [16] was -0.0052, the composite z-score [17] was -0.296 and the composite z-score [18] was -0.216. It also gave a composite z-score [19] of -0.954 and a composite z-score [20] of 1.46.

With `C[C@H]1NC(=O)[C@H](Cc2ccccc2)NC(=O)[C@@]23C(=O)N[C@@H](Cc4ccccc4)C2[C@H](C)[C@@]2(C)O[C@H]2C3/C=C/C/C=C\CNC1=O` (stereo not given in full) the composite z-score [1] was -0.839, the z-score [2] was 0.967 (inactive) and the z-score [3] was 0.266 (inactive). For the same compound, the z-score [4] was 0.865 (inactive), the composite z-score [5] was -1.32 and the z-score [6] was 1 (inactive). The composite z-score [7] was -0.0724, the composite z-score [8] was -0.389 and the composite z-score [9] was -0.795. For the same compound, the composite z-score [10] was -0.183, the composite z-score [11] was 0.444 and the composite z-score [12] was -0.245. For the same compound, the composite z-score [13] was -0.471, the z-score [14] was 0.587 (inactive) and the composite z-score [15] was -0.354. The composite z-score [16] was -1.16, the composite z-score [17] was 0.203 and the composite z-score [18] was -0.0523. The composite z-score [19] was 0.461 and the composite z-score [20] was 1.45.

In the case of `CCOC(=O)C[C@H]1[C@H](OC(=O)c2ccccc2-c2ccccc2)[C@@H](NC(=O)Cc2ccc(OC)cc2)c2cc(OCCCO)ccc2N1C(=O)c1ccccc1`, the composite z-score [1] is reported as -0.617, the z-score [2] is reported as 0.82 (inactive) and the z-score [3] is reported as 0.266 (inactive). For the same compound, the z-score [4] was 1.36 (inactive), the composite z-score [5] was 1.33 and the z-score [6] was -1.08 (inactive). For the same compound, the composite z-score [7] was -0.218, the composite z-score [8] was -0.337 and the composite z-score [9] was -0.231. The composite z-score [10] was -0.115, the composite z-score [11] was -0.394 and the composite z-score [12] was -0.236. The composite z-score [13] was -0.0402, the z-score [14] was -0.258 (inactive) and the composite z-score [15] was 0.225. The composite z-score [16] was -1.28, the composite z-score [17] was 0.192 and the composite z-score [18] was -0.0572. For the same compound, the composite z-score [19] was 0.232 and the composite z-score [20] was 0.34.

In the case of `O=C1C=CC(=O)[C@@H]2CC(COc3ccccc3)=C3[C@@H](CCc4ccccc4)OB(O)C[C@@H]3[C@H]12`, the composite z-score [1] is reported as 0.702, the z-score [2] is reported as 0.168 (inactive) and the z-score [3] is reported as -8.15 (active). For the same compound, the z-score [4] was 0.203 (inactive), the composite z-score [5] was -0.188 and the z-score [6] was -0.125 (inactive). For the same compound, the composite z-score [7] was -0.289, the composite z-score [8] was 0.533 and the composite z-score [9] was 0.49. The composite z-score [10] was 0.0338, the composite z-score [11] was 0.403 and the composite z-score [12] was -0.339. The composite z-score [13] was -0.523, the z-score [14] was 2.04 (inactive) and the composite z-score [15] was 0.545. It also gave a composite z-score [16] of 0.34, a composite z-score [17] of 0.515 and a composite z-score [18] of 0.887. The composite z-score [19] was 1.07 and the composite z-score [20] was 0.72.

In the case of `CS(=O)(=O)CCOC(=O)C1=CC(CCCO)=CC(c2cccs2)N(Cc2cc3c(cc2Br)OCO3)C=C1C(=O)OCCS(C)(=O)=O` (stereo not given), the composite z-score [1] is reported as 1.56, the z-score [2] is reported as 0.187 (inactive) and the z-score [3] is reported as -1.16 (inactive). The z-score [4] was -0.919 (inactive), the composite z-score [5] was 2.82 and the z-score [6] was 0.734 (inactive). The composite z-score [7] was -0.0379, the composite z-score [8] was 0.91 and the composite z-score [9] was 1.06. For the same compound, the composite z-score [10] was 0.0503, the composite z-score [11] was 0.727 and the composite z-score [12] was -0.0606. For the same compound, the composite z-score [13] was 0.15, the z-score [14] was 0.576 (inactive) and the composite z-score [15] was 1.04. It also gave a composite z-score [16] of 1.25, a composite z-score [17] of 0.259 and a composite z-score [18] of 1.22. For the same compound, the composite z-score [19] was 0.238 and the composite z-score [20] was 1.2.

With `O=C(CCN1CCOCC1)c1cccc(O)c1` the composite z-score [1] was 1.3, the z-score [2] was -1.35 (inactive) and the z-score [3] was -5.52 (inactive). The z-score [4] was -1.01 (inactive), the composite z-score [5] was 0.571 and the z-score [6] was -2.03 (inactive). It also gave a composite z-score [7] of 0.197, a composite z-score [8] of 0.645 and a composite z-score [9] of 1.07. It also gave a composite z-score [10] of 0.234, a composite z-score [11] of 1.63 and a composite z-score [12] of 0.191. The composite z-score [13] was -0.399, the z-score [14] was 0.964 (inactive) and the composite z-score [15] was 1.37. The composite z-score [16] was 1.22, the composite z-score [17] was 1.74 and the composite z-score [18] was 1.49. For the same compound, the composite z-score [19] was 1.8 and the composite z-score [20] was 1.53.

For `CC(C)c1ccc(NN2C(C(O)c3ccc(N(C)C)cc3)C=CC3C(=O)N(c4ccccc4)C(=O)C32)cc1` (stereo not given), the composite z-score [1] was 1.56, the z-score [2] was 0.372 (inactive) and the z-score [3] was 1.26 (inactive). The z-score [4] was 0.197 (inactive), the composite z-score [5] was 3.34 and the z-score [6] was -0.158 (inactive). It also gave a composite z-score [7] of 0.188, a composite z-score [8] of 0.109 and a composite z-score [9] of 1.03. The composite z-score [10] was -0.027, the composite z-score [11] was 1.24 and the composite z-score [12] was 0.64. For the same compound, the composite z-score [13] was 0.947, the z-score [14] was -0.132 (inactive) and the composite z-score [15] was 0.782. It also gave a composite z-score [16] of 0.267, a composite z-score [17] of 0.0151 and a composite z-score [18] of 1.25. It also gave a composite z-score [19] of 0.469 and a composite z-score [20] of 0.898.
